Test results: PubChem BioAssay AID1508600 (Functional Genomics Laboratory (NCATS/FGL), 2020)
Hit rate of the full screen: of about 53,000 sequences, about 3,700 (7%) were called active.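 Rule for the calls: active = gene knockdowns whose robust z-score for IL-1 alpha signal is at least 2 or at most -2, so actives lie on both sides; inactive = the rest.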 The entries come from a sample that favours actives as a whole.

Assay: Components of the Cytosolic LPS Sensing Pathway: Gene Identification via Genome-wide siRNA Screen;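 note: robust z of the log signal after scaling to non-targeting control siRNA wells of the plate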
Conditions: RAW264.7 macrophages, IL-1a HTRF, actives lie on both sides, screened at 100 nM (by protocol), cells primed 5 h with Pam3CSK4 first
Procedure, shortened: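 IL-1a HTRF of supernatants after 24 hour LipidA transfection of Pam3CSK4-primed (5 hours) RAW264.7 cells, 48h post-siRNA transfection (100 nM). Scores: percent of plate negative-control median, then log-based robust z-score.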

z-score, inactive:
GCGAGAUGCCAACAAACUGTT against Pacs1 0.678, CCCAAGAAGUUUUAUUCUGTT against Zbbx -0.221, GGAAGUGCUACUUUCUGGGTT against Tmem178 1.74, GGCAUCACUGGUAAACAUUTT against Frzb -0.196, GGGUCAAGGUAGUAGUACCTT against Tob1 0.275, CGCAUAUCUAGAAUGGUUATT against 2810021J22Rik 1.74, GGUUUUUGUUGUAAUAGGCTT against Olfr915 -0.758, GCCACUAAAUCCUGUUUCCTT against Ydjc -0.0858, GGAAGAAGAAAGUGUUAAATT against Ythdf2 -0.337, GGCCAUAACACAAAUGUAGTT against Prpf4 0.554, CCUCAUCCAACAUACCUAUTT against Olfr665 -0.665, GCCACGUCUAAGUAUCAUUTT against Col6a1 -0.377, GGUACUUUUAUCUUAGCUATT against Paral1 0.0889, GGAAGAUGGGCUAUUUCAUTT against Gabra6 0.545, CCUCAUAUAUCCCUAAUUATT against Camk1g -0.982, GCACUGCAACACUUGGUCCTT against Lcn12 -0.99, GGCCAAUGCCCUUUUUUGATT against Spem2 0.427, GGCAUACCGGAAACUUGCCTT against Dnajb13 -0.266, GGUUCACGGUUUAUAAAGUTT against Sgk3 -0.652, CCUACAGCAACCAUAAGGATT against Plch2 -1.6, GCCUUGAAAUGUCUGUAGCTT against Nkiras1 0.981, GGAACAACAUUGUUCUAAATT against Fstl5 0.759, CAACCGUUGUGGCCAUGACTT against Olfr59 -0.332, CGGCAAUGUGACUAACAUCTT against Nrros 0.76, GGUUAUGCCUUCAGUGAAGTT against Prep -0.14, GCUCGAACAUCUCUUGGUCTT against Capn9 0.186, GGAUUCUCCAGACACCUUGTT against Styxl1 -0.704, CCAAACUUAAACAUGUUGUTT against Ddx21 0.364, GGAAGACAAAGUCUGGGUGTT against Hpx -0.915, CCAUGUUCAGAAGAGAAUATT against Igsf11 -1.69, GGUUCCUCAAGAUCAUCAUTT against P2ry13 0.051, GCCUCGAUGCAAGAUGAUGTT against C2cd2l -0.82, GGAUUUAGAUCACUUGGAGTT against Tmem68 -0.811, GGUCAACCUAAACCAGCAGTT against Csn1s2a -0.182, GGUUGAUGAUAGCUCUGAATT against Opn1mw -0.22, GGCGAACAGAGAGAGUUAGTT against 4921524J17Rik 0.677, GGAUUUCACUUGAGAAUGATT against Grem1 -0.905, GCAGUUACGUUAGUUAAUATT against Plekha1 1.1, GGUUUCCUUUGUCUGUUUUTT against 9530091C08Rik -0.509, CGCCAGCAGAACUCAAAUATT against Gm11992 0.623, GGAGACCCACUACAUGACUTT against H2-M2 -0.982, GGUAGUUAAUCAGUGUAAATT against Rps6kb1 1.1, CGACAAUACUCUCUUCAAGTT against Fst 0.691, UUCUAAUUGUCACUUGGUGTT against Olfr1474 -0.133, GGAGUAGCUGAAUCUGAAGTT against Atp5e 1.57, GGACCAUCUCUUUGAUUGGTT against Olfr424 -1.12, GGCUAAUAGACUUAUUAGGTT against Cdip1 0.45, GGUUUUAAUUGUUCAGACGTT against Lrrtm3 0.35, GGGAAGCAAAUCUAUACCCTT against Tnfrsf11a -0.243, GGACUUCUUCGAUUGUUCUTT against Chchd1 0.475, GGGAGAAAUGCAAAUAUUUTT against Mbnl2 -0.37, GCUCUUAUCAGCAUGUAUATT against Birc6 1.7, CCAUCACUACACGAAAUUGTT against Fgf12 0.176, GGCUACUGUAAGAUUUCUATT against Mgat4f 1.98, GGAAGACUUGAGAAAUCACTT against Coro1c 1.24, GGAAUUAUAGGACUUGUUCTT against Serinc1 0.256, GGGCAACUUUGAUUAAUCATT against Hsd3b7 1.02, GGAUUAUGGUACCAAGCGCTT against Umps 1.21, GGUGGUUGAAGAAAUGGCUTT against Timm8a1 -0.364, GCUAUAUUGUUAGCACACATT against Hmgn2 0.326, GAAGAGACCUUCACAAAGUTT against Hnrnpll -1.52, CCAAUCGGUGAUCAAGAAATT against Tfap2e -0.525, GGUUAACUCCUUUUCUAGATT against Ints13 -0.52, GGAGCUCAAGAACAGGAUGTT against Clec3b -0.0394, CCUAAGGUACCAUUUUAAATT against Clp1 0.225, GUCUUUGUUCAGGAGGUGATT against Ahnak 0.0593, GAGUUCGAUGUUCAGGAGCTT against Ndrg1 -0.354, GCCGGAACAUCCAGAAUAGTT against Cpeb2 -0.644, GGAGAUCUAUUGGAUCCAUTT against Trim12a 0.337, CCGGCUUAUGCUCAACUUCTT against Bpifb1 0.29, CCCUAGAAGAAUCAAGCUCTT against Prune2 -1.35, GGUAUAUUGCCAUAUGUAATT against Olfr731 -0.174, GGGUUGUCCUGAACUUUAATT against Npr1 0.236, GGAUGCAGAGACCUAUUUCTT against Cacng5 -0.158, GGCUUUGAACAGGAAAGACTT against Ube2z -0.417, GGAAUUUCACUAACCUUAGTT against Tert 1.55, GGAGGAGAUGAUGAAUUUUTT against Etf1 0.965, CCAUUCGAUACCUCGUGCATT against Dhps -0.249, GGGUCAGAUGGUACCAAGATT against Adamts18 0.0174, GCCGGAUGGCACAUUCGUATT against Cda -0.281, GCAUUUUCUAGAUGGAAGCTT against Hao1 0.748, GCCUACAAUCGAGACAGUUTT against Sgca 1.15, GCCUCAAUUCCUCUACGCUTT against Sytl1 -1.34, GUGGACUUUUAGCAAUCAGTT against Olfr98 -1.55, CCUCUCAACCACUGACUGATT against Gpatch4 0.836, GGCGAAAGUGCUUUUCCUGTT against Gbp8 1.03

z-score, active:
GCAAGUGAUGAAUGCUUACTT against Ncln -2.62, CCCACUUUGAAAAAGACUCTT against Mei4 2.5, GGACACAGAUAGAAAUACUTT against Glo1 2.73, GGACAAAAUCACCUCACUUTT against Olfr1135 -3.29, GGGCUGAAGAUGACUUCAATT against Topors 5.91, GGACCUAGUGCGUUCCAAATT against H1f7 2.92, GCGUAAGGAAUUGUCUAACTT against Hoxd12 4.05, GGAUGUGGAAUCAUGCUAUTT against Tnpo3 2.41, GGUGCUGAGGCUGAUUCUCTT against Capn15 3.35, GGUUGGUAGGAUGGACAAGTT against Rab11b 2.45, GCAAGACCCAAGAGUUACATT against Soat2 -2.07, GGUCACAAAGAAGAAUCACTT against Heg1 -2.31, UCCAUACUACUCAUCAAAUTT against Olfr68 3.78, GGCGAAGGUGUAGAAUCUCTT against Samd12 2.48, GGUAGAUCCUAUCCUGUCUTT against Foxo4 -2.57, GGCUGAUGUGAUGAUUGUATT against Ndufs7 2.3, GGUUCAGACACCACUUCAGTT against Bgn 2.56, GCACAUAGCAUCCACUCCATT against Gm4793 -2.56, GGUGCCCACUAACUUAGAATT against Tbx21 2.3, CCCUGAAGUUUAUGCAACATT against Ttyh2 -3.02, GGAGAUCUUCAAUAUGUUATT against Supt6 -2.25, GCUGCUUUGCUAUCUCCUGTT against Apof -2.25
